# Experimental data: ChEMBL document CHEMBL5606460, “ASAP - DENV-2 NS2B-NS3 protease fluorescence single point” (2024)
# The whole screen tested about 2,000 compounds, of which about 110 (5.5%) showed an effect of 50% or more. Many of the other results were omitted from the sample, so strong results are more common in it than they were.
# Target: Genome polyprotein (dengue virus type 2) (UniProt P29990)
# [1] = Thailand/16681/1984, Concentration 25.0 uM, Number of replicates 1.0
compound,measurement,setting,value
Cc1cn(-c2cc(NC(=O)C3CCN(c4ccc(C=O)cc4)CC3)cc(C(F)(F)F)c2)cn1,inhibition,[1],12.1%
O=Cc1ccc(N2CCC(C(=O)N3CCC(c4nc5ccccc5s4)CC3)CC2)cc1,inhibition,[1],14.3%
Cn1cc(CNC(=O)c2ccccc2CN)cn1,inhibition,"Thailand/16681/1984, Concentration 49.5 uM, Number of replicates 2.0, Standard deviation 4.704758964680012 %",-1.53%
same,inhibition,"Thailand/16681/1984, Concentration 99.01 uM, Number of replicates 2.0, Standard deviation 3.3738585950449482 %",-6.84%
same,inhibition,"Thailand/16681/1984, Concentration 198.0 uM, Number of replicates 2.0, Standard deviation 1.4794083306984744 %",-5.39%
c1cnc2c(CN3CCC(c4c[nH]c5cccnc45)CC3)c[nH]c2c1,inhibition,"Thailand/16681/1984, Concentration 49.5 uM, Number of replicates 2.0, Standard deviation 2.401783006640112 %",-4.14%
same,inhibition,"Thailand/16681/1984, Concentration 99.01 uM, Number of replicates 2.0, Standard deviation 2.691377880268528 %",-3.47%
same,inhibition,"Thailand/16681/1984, Concentration 198.0 uM, Number of replicates 2.0, Standard deviation 2.989922552884535 %",-1.51%
O=Cc1ccc(N2CCC(C(=O)N[C@@H](Cc3ccccc3)c3ccccc3)CC2)cc1,inhibition,[1],4.84%
O=Cc1ccc(N2CCC(C(=O)NC[C@H]3COc4ccccc4O3)CC2)cc1,inhibition,[1],15.5%
C#CCN(Cc1ccccc1Cl)C(=O)C1CCN(c2ccc(C=O)cc2)CC1,inhibition,[1],14.7%
C[C@H]1COCCN1C(=O)c1cc(Cl)ccc1NS(=O)(=O)c1ccc(Oc2ccccc2Cl)cc1,inhibition,"Thailand/16681/1984, Concentration 49.5 uM, Number of replicates 2.0, Standard deviation 1.11087224122176 %",42.6%
same,inhibition,"Thailand/16681/1984, Concentration 99.01 uM, Number of replicates 2.0, Standard deviation 0.41977451897359047 %",79.8%
same,inhibition,"Thailand/16681/1984, Concentration 198.0 uM, Number of replicates 2.0, Standard deviation 0.050716482924917095 %",92.9%
CNC(=O)c1cc(Br)cnc1NS(=O)(=O)c1ccc(Oc2ccccc2Cl)cc1,inhibition,"Thailand/16681/1984, Concentration 49.5 uM, Number of replicates 2.0, Standard deviation 0.1523274770628613 %",20.5%
same,inhibition,"Thailand/16681/1984, Concentration 99.01 uM, Number of replicates 2.0, Standard deviation 0.08785965758059779 %",73.9%
same,inhibition,"Thailand/16681/1984, Concentration 198.0 uM, Number of replicates 2.0, Standard deviation 0.12988512316778045 %",87.2%
CCc1ccc(NS(=O)(=O)c2ccc(Oc3ccccc3Cl)cc2)c(C(=O)NC)c1,inhibition,"Thailand/16681/1984, Concentration 49.5 uM, Number of replicates 2.0, Standard deviation 2.280534278494396 %",20.1%
same,inhibition,"Thailand/16681/1984, Concentration 99.01 uM, Number of replicates 2.0, Standard deviation 1.9533776277108892 %",35.5%
same,inhibition,"Thailand/16681/1984, Concentration 198.0 uM, Number of replicates 2.0, Standard deviation 2.0141203401343657 %",57.1%
CNC(=O)c1cc(C#N)ccc1NS(=O)(=O)c1ccc(Oc2ccccc2Cl)cc1,inhibition,"Thailand/16681/1984, Concentration 49.5 uM, Number of replicates 2.0, Standard deviation 0.4271842721165937 %",49.4%
same,inhibition,"Thailand/16681/1984, Concentration 99.01 uM, Number of replicates 2.0, Standard deviation 0.14972718509713318 %",88.8%
same,inhibition,"Thailand/16681/1984, Concentration 198.0 uM, Number of replicates 2.0, Standard deviation 0.1152868035427591 %",94%
CNC(=O)c1nc(Cl)ccc1NS(=O)(=O)c1ccc(Oc2ccccc2Cl)cc1,inhibition,"Thailand/16681/1984, Concentration 49.5 uM, Number of replicates 2.0, Standard deviation 0.5855266102241418 %",6.34%
same,inhibition,"Thailand/16681/1984, Concentration 99.01 uM, Number of replicates 2.0, Standard deviation 0.14494638377684543 %",6.62%
same,inhibition,"Thailand/16681/1984, Concentration 198.0 uM, Number of replicates 2.0, Standard deviation 0.056926230997118174 %",4.4%
CNC(=O)c1cc(Cl)ccc1NS(=O)(=O)c1ccc(C(=O)N2CCOCC2)cc1,inhibition,"Thailand/16681/1984, Concentration 49.5 uM, Number of replicates 2.0, Standard deviation 0.9242131636205312 %",0.016%
same,inhibition,"Thailand/16681/1984, Concentration 99.01 uM, Number of replicates 2.0, Standard deviation 0.5448647637736805 %",0.743%
same,inhibition,"Thailand/16681/1984, Concentration 198.0 uM, Number of replicates 2.0, Standard deviation 0.08706358790592401 %",3.74%
CNC(=O)c1cncnc1NS(=O)(=O)c1ccc(Oc2ccccc2Cl)cc1,inhibition,"Thailand/16681/1984, Concentration 49.5 uM, Number of replicates 2.0, Standard deviation 1.0127526920144583 %",5.46%
same,inhibition,"Thailand/16681/1984, Concentration 99.01 uM, Number of replicates 2.0, Standard deviation 1.3865274661736828 %",5.75%
same,inhibition,"Thailand/16681/1984, Concentration 198.0 uM, Number of replicates 2.0, Standard deviation 1.0625889801550739 %",3.56%
CNC(=O)c1cc(Cl)ncc1NS(=O)(=O)c1ccc(Oc2ccccc2Cl)cc1,inhibition,"Thailand/16681/1984, Concentration 49.5 uM, Number of replicates 2.0, Standard deviation 0.003826975991637689 %",-0.629%
same,inhibition,"Thailand/16681/1984, Concentration 99.01 uM, Number of replicates 2.0, Standard deviation 0.08610681229787821 %",-0.288%
same,inhibition,"Thailand/16681/1984, Concentration 198.0 uM, Number of replicates 2.0, Standard deviation 0.5032468582115982 %",12.6%
Cc1cc(CO)c2cccc(NC(=O)CN3CCOCC3)c2n1,inhibition,"Thailand/16681/1984, Concentration 49.95 uM, Number of replicates 2.0, Standard deviation 2.1720644748171827 %",8.27%
same,inhibition,"Thailand/16681/1984, Concentration 99.9 uM, Number of replicates 2.0, Standard deviation 1.8504772771832996 %",15.1%
CS(=O)(=O)N1CCC(C(=O)Nc2nc3c(F)cccc3s2)CC1,inhibition,"Thailand/16681/1984, Concentration 49.5 uM, Number of replicates 2.0, Standard deviation 0.96531236791799 %",0.796%
same,inhibition,"Thailand/16681/1984, Concentration 99.01 uM, Number of replicates 2.0, Standard deviation 0.9471689504241718 %",0.997%
same,inhibition,"Thailand/16681/1984, Concentration 198.0 uM, Number of replicates 2.0, Standard deviation 0.2746253667085591 %",0.83%
NCc1cccc(NC(=O)[C@H]2CCN(C(=O)OCc3ccccc3)C2)c1,inhibition,"Thailand/16681/1984, Concentration 49.5 uM, Number of replicates 2.0, Standard deviation 1.9221944810499825 %",-1.99%
same,inhibition,"Thailand/16681/1984, Concentration 99.01 uM, Number of replicates 2.0, Standard deviation 1.6664051520702452 %",-1.6%
same,inhibition,"Thailand/16681/1984, Concentration 198.0 uM, Number of replicates 2.0, Standard deviation 2.955416090340052 %",-1.98%
O=Cc1ccc(N2CCC(C(=O)N[C@H]3CCOc4ccc(F)cc43)CC2)cc1,inhibition,[1],15.7%
COc1cc(Cc2cnn(-c3ccc(F)cc3)c2)nc(N2CCNCC2)n1,inhibition,"Thailand/16681/1984, Concentration 49.5 uM, Number of replicates 2.0, Standard deviation 0.031215136118926425 %",0.871%
same,inhibition,"Thailand/16681/1984, Concentration 99.01 uM, Number of replicates 2.0, Standard deviation 1.7579341775024742 %",1.83%
same,inhibition,"Thailand/16681/1984, Concentration 198.0 uM, Number of replicates 2.0, Standard deviation 1.6450393762001025 %",5.51%
O=C(O)c1ccn(C2CCN(Cc3c[nH]c4ccccc34)CC2)n1,inhibition,"Thailand/16681/1984, Concentration 49.5 uM, Number of replicates 2.0, Standard deviation 2.1869842063089484 %",-2.55%
same,inhibition,"Thailand/16681/1984, Concentration 99.01 uM, Number of replicates 2.0, Standard deviation 2.684345636447637 %",-2.42%
same,inhibition,"Thailand/16681/1984, Concentration 198.0 uM, Number of replicates 2.0, Standard deviation 2.4976754742252494 %",-2.46%
